Assay results as given in the supplement of paper PMC10849652.
Of roughly 7,900 targets only a part is listed; those with a hit were picked by preference. About 0.6% of all pairs of compound and target were hits.

How the values were obtained:
Assay in all cases: log2 fold change, soluble protein after heating vs DMSO (PISA); higher = thermal stabilisation; K562 cells, 10 uM, 30 min; active = over 0.2 and 3.5 SD of the protein, either way, in both replicates (recomputed)
bafetinib = compound: Cc1ccc(NC(=O)c2ccc(CN3CC[C@H](N(C)C)C3)c(C(F)(F)F)c2)cc1Nc1nccc(-c2cncnc2)n1 [bafetinib]
How it was run: (§1)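 K562 cells at 2×10^6 cells/mL were treated with 10 μM compound for 30 min. Aliquots were heated for 3 min across 48°C-58°C, pooled, and extracted in PBS with 0.5% NP-40 at 4°C; soluble protein was the supernatant after 21,000xg for 90 min. Soluble protein was quantified by TMTpro 16plex LC-MS/MS with channel sums equalised, and reported as log2 fold change in thermal stability against DMSO controls, with values from duplicates.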

[1] = compound: Cc1cccc(CC(=O)N2CCc3c2ccc(-c2cn(C)c4ncnc(N)c24)c3F)n1
How it was run: as §1

nilotinib = compound: Cc1cn(-c2cc(NC(=O)c3ccc(C)c(Nc4nccc(-c5cccnc5)n4)c3)cc(C(F)(F)F)c2)cn1 [nilotinib]
How it was run: as §1

[2] = compound: Cc1nc(Nc2n[nH]c3c2CN(C(=O)N[C@H](CN(C)C)c2ccccc2)C3(C)C)c2sccc2n1
How it was run: as §1

dasatinib = compound: Cc1nc(Nc2ncc(C(=O)Nc3c(C)cccc3Cl)s2)cc(N2CCN(CCO)CC2)n1 [dasatinib]
How it was run: as §1

[3] = compound: Cc1ncc(-c2ccnc(Nc3ccc(S(C)(=O)=O)cc3)n2)n1C(C)C
How it was run: as §1

[4] = compound: Cn1cc(-c2ccc3c(c2)CCN3C(=O)Cc2cccc(C(F)(F)F)c2)c2c(N)ncnc21
How it was run: as §1

[5] = compound: Cn1cc(-c2ccc3nnc(C(F)(F)c4ccc5ncccc5c4)n3n2)cn1
How it was run: as §1

tipifarnib = compound: Cn1cncc1[C@@](N)(c1ccc(Cl)cc1)c1ccc2c(c1)c(-c1cccc(Cl)c1)cc(=O)n2C [tipifarnib]
How it was run: as §1

mubritinib = compound: FC(F)(F)c1ccc(/C=C/c2nc(COc3ccc(CCCCn4ccnn4)cc3)co2)cc1 [mubritinib]
How it was run: as §1

Measured: log2 fold change

MAP2K7 isoform 4 (UniProt O14733)
inactive: bafetinib -0.086 | [1] 0 | nilotinib -0.035 | [2] 0.025 | dasatinib -0.075 | [3] -0.039 | [4] -0.006 | [5] 0.02 | tipifarnib 0.027 | mubritinib -0.018

MFGE8 (UniProt Q08431)
Sequence of UniProt Q08431 (Q08431 whole entry, looked up): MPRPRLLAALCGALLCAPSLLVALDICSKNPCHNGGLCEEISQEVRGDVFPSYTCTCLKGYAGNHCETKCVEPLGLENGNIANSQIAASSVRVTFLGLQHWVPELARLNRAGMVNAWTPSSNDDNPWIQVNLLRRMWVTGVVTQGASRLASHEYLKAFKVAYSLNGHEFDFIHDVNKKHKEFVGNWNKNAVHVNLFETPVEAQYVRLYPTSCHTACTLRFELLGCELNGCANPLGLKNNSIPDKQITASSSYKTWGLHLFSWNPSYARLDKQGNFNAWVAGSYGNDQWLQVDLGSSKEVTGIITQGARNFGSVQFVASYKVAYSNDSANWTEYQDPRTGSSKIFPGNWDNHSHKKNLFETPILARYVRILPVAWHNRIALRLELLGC
inactive: bafetinib 0.024 | [1] 0.002 | nilotinib 0.168 | [2] 0.008 | dasatinib 0.049 | [3] -0.039 | [4] -0.057 | [5] -0.029 | tipifarnib 0.033 | mubritinib -0.096

IRF2BPL (UniProt Q9H1B7)
Sequence of UniProt Q9H1B7 (Q9H1B7 whole entry, looked up): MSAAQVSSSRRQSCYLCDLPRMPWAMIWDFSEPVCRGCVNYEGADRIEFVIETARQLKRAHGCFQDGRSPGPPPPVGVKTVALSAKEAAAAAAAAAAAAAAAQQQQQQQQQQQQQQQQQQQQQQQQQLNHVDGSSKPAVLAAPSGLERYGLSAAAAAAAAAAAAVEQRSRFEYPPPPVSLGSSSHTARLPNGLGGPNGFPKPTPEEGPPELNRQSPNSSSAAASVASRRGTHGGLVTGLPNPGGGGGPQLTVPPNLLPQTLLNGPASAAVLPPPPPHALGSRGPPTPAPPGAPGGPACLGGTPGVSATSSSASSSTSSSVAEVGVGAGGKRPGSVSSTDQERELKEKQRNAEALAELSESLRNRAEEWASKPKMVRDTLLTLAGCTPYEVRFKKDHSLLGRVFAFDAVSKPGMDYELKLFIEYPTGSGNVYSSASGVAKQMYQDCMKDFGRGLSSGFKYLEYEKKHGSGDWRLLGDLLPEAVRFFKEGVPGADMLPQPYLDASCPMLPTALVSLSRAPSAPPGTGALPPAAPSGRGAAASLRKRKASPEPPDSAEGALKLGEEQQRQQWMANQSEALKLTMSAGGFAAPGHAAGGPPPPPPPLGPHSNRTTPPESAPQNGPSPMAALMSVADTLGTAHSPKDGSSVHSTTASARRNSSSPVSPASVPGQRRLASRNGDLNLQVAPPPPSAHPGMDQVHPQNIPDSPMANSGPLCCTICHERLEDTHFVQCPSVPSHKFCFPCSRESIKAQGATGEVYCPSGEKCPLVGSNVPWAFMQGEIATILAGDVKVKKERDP
inactive: bafetinib -0.038 | [1] 0.012 | nilotinib -0.07 | [2] -0.034 | dasatinib -0.034 | [3] -0.029 | [4] 0.083 | [5] -0.084 | tipifarnib -0.067 | mubritinib -0.055

KTN1 (UniProt Q86UP2)
inactive: bafetinib 0.042 | [1] 0.013 | nilotinib -0.117 | [2] 0.055 | dasatinib -0.013 | [3] 0.063 | [4] -0.081 | [5] -0.03 | tipifarnib -0.064 | mubritinib -0.032

MAP3K20 (UniProt Q9NYL2)
active: bafetinib -0.246 | dasatinib -0.712
inactive: [1] 0.039 | nilotinib -0.216 | [2] 0.057 | [3] -0.079 | [4] -0.065 | [5] -0.019 | tipifarnib -0.013 | mubritinib -0.041

MFSD5 isoform 2 (UniProt Q6N075)
inactive: bafetinib -0.126 | [1] 0.009 | nilotinib 0.054 | [2] 0.055 | dasatinib -0.029 | [3] -0.057 | [4] -0.048 | [5] 0.009 | tipifarnib 0.141 | mubritinib 0.128

IGFBP4 (UniProt P22692)
inactive: bafetinib -0.126 | [1] -0.173 | nilotinib 0.077 | [2] -0.06 | dasatinib 0.14 | [3] -0.007 | [4] 0.116 | [5] -0.102 | tipifarnib 0.033 | mubritinib -0.15

KPNB1 (UniProt Q14974)
inactive: bafetinib 0.029 | [1] 0.029 | nilotinib -0.129 | [2] -0.09 | dasatinib -0.072 | [3] -0.018 | [4] -0.09 | [5] -0.045 | tipifarnib -0.12 | mubritinib 0.019

LARP4 isoform 4 (UniProt Q71RC2)
inactive: bafetinib 0.022 | [1] -0.027 | nilotinib -0.073 | [2] -0.147 | dasatinib 0 | [3] -0.028 | [4] -0.078 | [5] -0.103 | tipifarnib 0.071 | mubritinib -0.046

LAMP2 (UniProt P13473)
inactive: bafetinib -0.124 | [1] -0.051 | nilotinib 0.002 | [2] -0.014 | dasatinib 0.017 | [3] 0.014 | [4] 0.048 | [5] 0.035 | tipifarnib 0.14 | mubritinib 0.017

KIF1B isoform 4 (UniProt O60333)
inactive: bafetinib -0.056 | [1] -0.004 | nilotinib 0.01 | [2] 0.073 | dasatinib -0.066 | [3] -0.064 | [4] -0.044 | [5] 0.033 | tipifarnib -0.004 | mubritinib -0.004

LIMD1 (UniProt Q9UGP4)
inactive: bafetinib -0.143 | [1] 0.017 | nilotinib 0.023 | [2] -0.085 | dasatinib 0.001 | [3] -0.008 | [4] 0.021 | [5] -0.015 | tipifarnib -0.071 | mubritinib 0.012

MAPK14 (UniProt Q16539)
active: bafetinib 1.65 | nilotinib 1.68 | dasatinib 1.05
inactive: [1] -0.092 | [2] 0.123 | [3] 0.071 | [4] 0.107 | [5] 0.014 | tipifarnib -0.102 | mubritinib 0

MCU (UniProt Q8NE86)
inactive: bafetinib -0.173 | [1] 0.032 | nilotinib -0.017 | [2] 0.128 | dasatinib -0.055 | [3] -0.026 | [4] -0.03 | [5] 0 | tipifarnib -0.005 | mubritinib 0.024

MAP4 (UniProt P27816)
inactive: bafetinib 0.008 | [1] 0.005 | nilotinib 0.008 | [2] 0.008 | dasatinib 0.049 | [3] -0.01 | [4] -0.033 | [5] -0.029 | tipifarnib 0 | mubritinib -0.007

INTS7 (UniProt Q9NVH2)
Sequence of UniProt Q9NVH2 (Q9NVH2 whole entry, looked up): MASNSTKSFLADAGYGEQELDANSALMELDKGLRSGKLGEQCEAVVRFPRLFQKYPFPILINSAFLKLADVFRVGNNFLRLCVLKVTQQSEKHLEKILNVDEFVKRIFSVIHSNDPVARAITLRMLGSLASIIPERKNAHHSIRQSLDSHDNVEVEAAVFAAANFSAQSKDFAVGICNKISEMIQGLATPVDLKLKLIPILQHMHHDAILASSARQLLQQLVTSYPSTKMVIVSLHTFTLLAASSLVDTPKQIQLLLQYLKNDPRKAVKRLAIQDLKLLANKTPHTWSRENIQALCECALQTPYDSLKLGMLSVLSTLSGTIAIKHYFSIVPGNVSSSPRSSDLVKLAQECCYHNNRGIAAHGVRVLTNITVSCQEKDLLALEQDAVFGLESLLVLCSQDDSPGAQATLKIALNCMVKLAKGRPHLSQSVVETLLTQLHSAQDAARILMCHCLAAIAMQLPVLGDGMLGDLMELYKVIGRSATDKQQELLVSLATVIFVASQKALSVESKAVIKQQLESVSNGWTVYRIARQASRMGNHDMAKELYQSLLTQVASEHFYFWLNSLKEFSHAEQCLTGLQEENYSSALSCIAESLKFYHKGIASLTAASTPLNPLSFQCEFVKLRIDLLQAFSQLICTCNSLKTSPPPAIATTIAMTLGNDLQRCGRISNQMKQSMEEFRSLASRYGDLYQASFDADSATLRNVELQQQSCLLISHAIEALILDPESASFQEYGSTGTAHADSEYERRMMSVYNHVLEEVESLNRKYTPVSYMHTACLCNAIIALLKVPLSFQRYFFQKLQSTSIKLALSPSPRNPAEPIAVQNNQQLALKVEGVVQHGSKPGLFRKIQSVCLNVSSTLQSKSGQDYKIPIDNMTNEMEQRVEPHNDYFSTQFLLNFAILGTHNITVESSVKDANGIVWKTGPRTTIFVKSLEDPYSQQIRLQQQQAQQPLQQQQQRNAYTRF
inactive: bafetinib 0.02 | [1] 0.033 | nilotinib -0.054 | [2] -0.025 | dasatinib -0.109 | [3] 0.114 | [4] -0.021 | [5] 0.017 | tipifarnib -0.132 | mubritinib -0.123

LPCAT3 (UniProt Q6P1A2)
Sequence of UniProt Q6P1A2 (Q6P1A2 whole entry, looked up): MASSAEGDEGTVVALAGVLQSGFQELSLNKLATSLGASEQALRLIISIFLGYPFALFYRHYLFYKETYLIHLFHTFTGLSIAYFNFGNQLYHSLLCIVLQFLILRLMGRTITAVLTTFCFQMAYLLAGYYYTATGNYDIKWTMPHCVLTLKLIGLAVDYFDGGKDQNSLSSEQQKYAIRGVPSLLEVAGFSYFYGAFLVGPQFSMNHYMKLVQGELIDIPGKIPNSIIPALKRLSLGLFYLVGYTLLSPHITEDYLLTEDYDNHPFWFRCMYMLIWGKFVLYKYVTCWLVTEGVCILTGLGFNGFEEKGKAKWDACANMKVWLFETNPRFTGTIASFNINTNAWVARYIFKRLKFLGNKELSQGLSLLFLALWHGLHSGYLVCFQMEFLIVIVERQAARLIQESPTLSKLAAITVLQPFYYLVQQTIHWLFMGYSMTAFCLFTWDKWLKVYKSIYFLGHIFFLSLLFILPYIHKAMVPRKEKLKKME
active: [3] 0.363
inactive: bafetinib 0.108 | [1] 0.063 | nilotinib 0.044 | [2] 0 | dasatinib 0.051 | [4] 0.153 | [5] -0.015 | tipifarnib -0.216 | mubritinib 0.034

MIEN1 (UniProt Q9BRT3)
Sequence of UniProt Q9BRT3 (Q9BRT3 whole entry, looked up): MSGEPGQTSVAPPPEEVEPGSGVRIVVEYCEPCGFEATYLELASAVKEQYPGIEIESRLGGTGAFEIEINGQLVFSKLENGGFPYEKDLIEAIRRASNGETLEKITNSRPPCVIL
inactive: bafetinib 0.023 | [1] -0.013 | nilotinib -0.029 | [2] -0.037 | dasatinib -0.041 | [3] -0.08 | [4] 0.08 | [5] 0.139 | tipifarnib 0.083 | mubritinib 0.018

KDM3B (UniProt Q7LBC6)
inactive: bafetinib -0.005 | [1] 0.038 | nilotinib -0.009 | [2] -0.098 | dasatinib -0.136 | [3] 0.042 | [4] -0.032 | [5] 0.006 | tipifarnib 0.018 | mubritinib 0.002

KCTD2 (UniProt Q14681)
Sequence of UniProt Q14681 (Q14681 whole entry, looked up): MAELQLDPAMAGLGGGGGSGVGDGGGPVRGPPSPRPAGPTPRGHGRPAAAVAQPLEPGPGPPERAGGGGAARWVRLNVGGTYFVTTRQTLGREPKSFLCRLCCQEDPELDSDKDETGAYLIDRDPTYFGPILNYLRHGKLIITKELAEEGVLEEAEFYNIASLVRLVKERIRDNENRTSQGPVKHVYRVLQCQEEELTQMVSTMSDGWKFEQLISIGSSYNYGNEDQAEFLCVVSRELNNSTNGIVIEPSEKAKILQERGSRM
inactive: bafetinib -0.23 | nilotinib -0.144 | [2] 0.012 | dasatinib 0.146 | [3] -0.076 | [4] -0.102 | [5] -0.015 | tipifarnib 0.308 | mubritinib 0.113
active: [1] -0.845

KIFBP (UniProt Q96EK5)
inactive: bafetinib 0.006 | [1] 0.094 | nilotinib -0.162 | [2] -0.079 | dasatinib -0.114 | [3] -0.004 | [4] -0.084 | [5] -0.046 | tipifarnib -0.063 | mubritinib -0.078

MAPK9 (UniProt P45984)
inactive: bafetinib -0.112 | [1] 0.003 | nilotinib -0.023 | [2] 0.047 | dasatinib -0.044 | [3] 0.134 | [4] 0.042 | [5] 0.04 | tipifarnib 0.015 | mubritinib -0.059

IRAK4 (UniProt Q9NWZ3)
Sequence of UniProt Q9NWZ3 (Q9NWZ3 whole entry, looked up): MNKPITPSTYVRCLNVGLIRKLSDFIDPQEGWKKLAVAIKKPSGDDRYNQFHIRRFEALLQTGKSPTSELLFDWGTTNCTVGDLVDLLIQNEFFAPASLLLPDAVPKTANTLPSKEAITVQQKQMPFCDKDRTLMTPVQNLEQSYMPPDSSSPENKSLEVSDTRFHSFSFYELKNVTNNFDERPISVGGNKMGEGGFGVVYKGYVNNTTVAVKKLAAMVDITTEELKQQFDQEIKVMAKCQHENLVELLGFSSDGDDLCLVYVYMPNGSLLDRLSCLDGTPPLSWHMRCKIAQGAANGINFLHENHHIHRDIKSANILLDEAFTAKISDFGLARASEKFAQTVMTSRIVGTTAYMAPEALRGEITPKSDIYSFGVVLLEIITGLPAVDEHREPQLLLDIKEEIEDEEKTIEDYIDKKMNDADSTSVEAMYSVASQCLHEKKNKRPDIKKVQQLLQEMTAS
active: [1] 0.236
inactive: bafetinib -0.047 | nilotinib -0.089 | [2] -0.047 | dasatinib -0.143 | [3] -0.01 | [4] 0.011 | [5] 0.035 | tipifarnib -0.116 | mubritinib -0.031

MIA2 (UniProt Q96PC5)
inactive: bafetinib -0.068 | [1] -0.029 | nilotinib -0.002 | [2] -0.048 | dasatinib -0.051 | [3] -0.038 | [4] -0.058 | [5] 0.041 | tipifarnib 0.029 | mubritinib -0.046

LBR (UniProt Q14739)
Sequence of UniProt Q14739 (Q14739 whole entry, looked up): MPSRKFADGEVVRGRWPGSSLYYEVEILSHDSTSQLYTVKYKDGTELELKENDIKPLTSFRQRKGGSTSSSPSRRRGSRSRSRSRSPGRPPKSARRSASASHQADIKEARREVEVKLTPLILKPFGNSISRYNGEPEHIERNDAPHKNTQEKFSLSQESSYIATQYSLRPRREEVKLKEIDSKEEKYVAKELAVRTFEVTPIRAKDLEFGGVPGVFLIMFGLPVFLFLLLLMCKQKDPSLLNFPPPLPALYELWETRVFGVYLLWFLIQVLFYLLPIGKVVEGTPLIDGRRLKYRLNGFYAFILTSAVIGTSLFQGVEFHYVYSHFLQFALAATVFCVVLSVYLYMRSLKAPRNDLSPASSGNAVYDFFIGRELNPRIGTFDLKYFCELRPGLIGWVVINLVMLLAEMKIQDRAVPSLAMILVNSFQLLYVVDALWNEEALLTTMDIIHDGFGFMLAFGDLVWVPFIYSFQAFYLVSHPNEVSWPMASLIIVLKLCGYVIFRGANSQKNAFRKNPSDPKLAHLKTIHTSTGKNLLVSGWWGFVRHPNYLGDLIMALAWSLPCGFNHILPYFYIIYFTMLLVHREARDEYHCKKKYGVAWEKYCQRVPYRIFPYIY
inactive: bafetinib 0.113 | [1] 0.101 | nilotinib -0.201 | [2] -0.007 | dasatinib -0.017 | [3] -0.018 | [4] 0.041 | [5] 0.012 | tipifarnib -0.141 | mubritinib 0.026

KLHL18 (UniProt O94889)
inactive: bafetinib 0.027 | [1] -0.252 | nilotinib 0.005 | [2] -0.021 | dasatinib -0.187 | [3] 0.025 | [4] 0.061 | [5] -0.027 | tipifarnib 0.044 | mubritinib -0.017

LUC7L (UniProt Q9NQ29)
Sequence of UniProt Q9NQ29 (Q9NQ29 whole entry, looked up): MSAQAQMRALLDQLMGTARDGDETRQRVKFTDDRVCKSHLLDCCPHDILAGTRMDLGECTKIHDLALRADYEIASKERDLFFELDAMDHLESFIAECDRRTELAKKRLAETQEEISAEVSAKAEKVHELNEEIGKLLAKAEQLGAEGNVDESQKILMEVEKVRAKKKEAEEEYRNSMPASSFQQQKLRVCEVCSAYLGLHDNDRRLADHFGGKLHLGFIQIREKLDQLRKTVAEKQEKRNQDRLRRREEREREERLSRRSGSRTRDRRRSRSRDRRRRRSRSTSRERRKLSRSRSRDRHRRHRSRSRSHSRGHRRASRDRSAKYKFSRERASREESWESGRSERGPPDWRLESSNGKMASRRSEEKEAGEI
inactive: bafetinib 0.057 | [1] -0.046 | nilotinib 0.049 | dasatinib 0.062 | [3] 0.109 | [4] -0.095 | [5] -0.054 | tipifarnib 0.049 | mubritinib -0.099
active: [2] -1.71

LMBRD1 (UniProt Q9NUN5)
Sequence of UniProt Q9NUN5 (Q9NUN5 whole entry, looked up): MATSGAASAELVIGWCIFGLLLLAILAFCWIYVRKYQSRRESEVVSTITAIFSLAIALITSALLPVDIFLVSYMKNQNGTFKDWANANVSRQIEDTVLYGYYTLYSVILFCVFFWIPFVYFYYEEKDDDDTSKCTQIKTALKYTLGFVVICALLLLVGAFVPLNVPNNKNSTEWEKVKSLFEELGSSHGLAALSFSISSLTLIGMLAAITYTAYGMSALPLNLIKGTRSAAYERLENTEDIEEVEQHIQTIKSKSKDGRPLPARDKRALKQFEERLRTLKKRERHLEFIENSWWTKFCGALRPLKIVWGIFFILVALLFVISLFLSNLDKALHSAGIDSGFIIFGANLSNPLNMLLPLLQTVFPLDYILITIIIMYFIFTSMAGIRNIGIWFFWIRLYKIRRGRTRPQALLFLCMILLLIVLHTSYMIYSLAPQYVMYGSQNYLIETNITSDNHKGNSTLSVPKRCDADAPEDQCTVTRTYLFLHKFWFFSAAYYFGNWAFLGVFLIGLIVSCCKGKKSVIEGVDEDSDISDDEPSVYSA
inactive: bafetinib -0.065 | [1] 0.01 | nilotinib -0.006 | [2] -0.062 | dasatinib 0.064 | [3] 0.026 | [4] -0.139 | [5] 0.014 | tipifarnib -0.156 | mubritinib 0.08

JMJD6 isoform 3 (UniProt Q6NYC1)
inactive: bafetinib -0.067 | [1] 0.06 | nilotinib -0.011 | [2] -0.254 | dasatinib -0.009 | [3] -0.098 | [4] -0.008 | [5] -0.047 | tipifarnib 0.036 | mubritinib -0.065

KLC2 (UniProt Q9H0B6)
inactive: bafetinib 0.013 | [1] 0.018 | nilotinib -0.049 | dasatinib -0.07 | [3] 0.025 | [4] 0.05 | [5] 0.046 | tipifarnib 0.031 | mubritinib 0.009
active: [2] -0.388
